Inconclusive results are not listed. Entries that show only a call come without a potency. Activity calls are given as the source filed them. Calls follow the shape of the dose curve; as a rule, active = well fitted cell-killing curve with a large enough effect; inconclusive = small, poorly fitted or top-dose-only effect, or effect the other way; inactive = no such curve, though single readings can be large or run the other way.
Potency is read from the fitted curve at half-maximal effect.

The nature of this test: Cell Viability - LYMP2-004 (AID 966).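 Also: cells exposed to compound for 24 h; nearly all actives have a fitted effect of over 65% in size.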 The settings on record: LYMP2-004 lymphoblastoid cell viability, qHTS; series mostly up to 92.2 µM. The source says: NIH Chemical Genomics Center [NCGC]
NIH Molecular Libraries Screening Centers Network [MLSCN]
National Institutes of Environmental Health Sciences [NIEHS]
National Toxicology Program [NTP]
We have developed a 1536-well cell-based assay for quantitative high throughput screening (qHTS) against a number of cell lines to determine in vitro cytotoxicity of small molecules. This particular assay uses a human lymphoblastoid cell line (LYMP2-004) purchased from Coriell Institute for Medical Research.
NCGC Assay Protocol Summary:
The CellTiter-Glo luminescent cell viability assay (Promega) is a homogeneous method to measure the number of viable cells in culture. The end point readout of this assay is based on quantitation of intracellular ATP, an indicator of metabolic activity, using the luciferase reaction. Luciferase catalyzes the oxidation of beetle Luciferin to oxyluciferin and light in the presence of ATP. The luminescent signal is proportional to amount of ATP present.
Using the CellTiter-Glo luminescent cell viability assay, the amount of cellular ATP was measured in the lymphoblastoid cell line with complete culture medium following compound treatment for 24 hours. The assay was performed in opaque white Kalypsys 1536-well plates. In the screen, tetraoctylammonium bromide was used as positive control. Library compounds were measured for their ability to cause acute toxicity in the cell line, as reflected by a decrease in intracellular ATP levels, in a concentration-dependent manner. […] AC50 values were determined from concentration-response data modeled with the standard Hill equation.
qHTS protocol for CellTiter Glo lymphoblastoid cellular assay
[Step] [Parameter] [Value] [Description]
1. Reagent; 5 uL; 2500 lymphoblastoid cells/well
2. Time; 5 hr; 37 C incubation
4. Controls; 23 nL; Tetraoctylammonium bromide 6.4pM to 92 uM
5. Time; 24 hr; 37 C incubation
6. Reagent; 5 uL; CellTiter Glo reagent
7. Time; 30 min; Room Temperature
8. Detection; Luminescence; Viewlux plate reader
Keywords: cell viability, cytotoxicity, lymphoblastoid cell line, luminescence, NTPHTS, NTPHTS_NCGC, NIEHS, DSSTox, MLSMR, MLSCN, NIH Roadmap, qHTS, NCGC
Regarding `CCCCC(=O)Cl`, the Potency entry was “inactive”.
The result for `COC(=O)c1ccccc1N` reads “inactive”; that for `Nc1cc(Cl)cc(Cl)c1`, “inactive”; that for `c1ccc(OCC2CO2)cc1` (stereo not given), “inactive”.
The result for `CNC(=O)O/N=C/C(C)(C)S(C)=O` (stereo not given) reads “inactive”; that for `CC(Cl)(Cl)Cl`, “inactive”.
With `C=CCOCC1CO1` (stereo not given) the entry was “inactive”; with `ClP(Cl)(Cl)(Cl)Cl`, “inactive”.
Take `Oc1ccc(Cl)c(Cl)c1Cl`: the Potency entry was “inactive”.
On to `CCCCOC(C)=O`, for which the Potency entry is “inactive”.
The result for `O=[N+]([O-])c1ccccc1O` reads “inactive”; that for `CCN(CC)CCO`, “inactive”; that for `N#CCc1ccccc1`, “inactive”.
For `Nc1ccc(-c2ccccc2)cc1`, the Potency entry is “inactive”.
The result for `C=CC=O` reads “inactive”; that for `Clc1ccc(C(Cl)(Cl)Cl)c(Cl)c1`, “inactive”; that for `CC(C)(C)OOC(=O)c1ccccc1`, “inactive”.
`Cc1cc(-c2ccc(N)c(C)c2)ccc1N`: the Potency result is “inactive”.
With `CN1CSC(=S)N(C)C1` the figure was 31.6 µM (active); with `O=C(O)c1cccc(Cl)c1`, “inactive”.
With `CC[N+](=O)[O-]` the entry was “inactive”; with `C=CCO`, “inactive”; with `CCCC[N+](=O)[O-]`, “inactive”.
The result for `CC(C)[N+](=O)[O-]` reads “inactive”.
As to `Oc1cccc(Cl)c1Cl`, the Potency result was “inactive”.
The result for `C=CCBr` reads “inactive”; that for `CCCCCC[N+](=O)[O-]`, “inactive”; that for `c1ccc(P(c2ccccc2)c2ccccc2)cc1`, “inactive”.
With `COC(C)(C)C` the entry was “inactive”.
The result for `O=NN1CCCCC1` reads “inactive”; that for `OC[P+](CO)(CO)CO`, 20 µM (active); that for `CC(C#N)CCC#N` (stereo not given), “inactive”.
`O=[N+]([O-])c1cc(Cl)c(Cl)cc1Cl`: the Potency entry is “inactive”.
The result for `CC(C)CON=O` reads “inactive”; that for `CCC[N+](=O)[O-]`, “inactive”; that for `CC(C)(COCC1CO1)COCC1CO1` (stereo not given), “inactive”.
With `CCN(N=O)C(N)=O` the entry was “inactive”; with `Nn1cnnc1`, “inactive”.
The result for `Nc1cc(Cl)cc(C(=O)O)c1Cl` reads “inactive”; that for `Cc1coc2c1CCC(C)C2` (stereo not given), “inactive”.

Values taken from PubChem BioAssay (NCATS).
